# LASV entry inh: qHTS for Inhibitors of binding or entry into cells for Lassa Virus; 1.2% of 300,000 active; Potency, µM (titrated, usually from 37.9 µM), for the others: at the highest dose activity change, negative = inhibition, actives largely listed as inhibitors; Lassa virus pseudotype entry inhibition, cell reporter; calls by dose curve; tested in HEK293 cells; further: potency means the concentration at half of the fitted maximal effect; nearly all actives have a fitted effect of over 50% in size
# Marburg entry inh: qHTS for inhibitors of binding or entry into cells for Marburg Virus; Marburg virus pseudotyped entry inhibition, cell reporter; AID 540276, 2011; Potency, µM (titrated, usually from 37.8 µM), without a hit: top-dose activity change, negative = inhibition, actives largely listed as inhibitors; 1.8% of 300,000 active; calls by dose curve; tested in HEK293 cells; further: potency means the concentration at half of the fitted maximal effect
# HCMV antiviral: qHTS Assay for inhibitors of the human cytomegalovirus (HCMV) | HFF cells, HCMV-luciferase reporter, 72 h; hits give low values | activity change, negative = inhibition, % at 57.5 µM | 4.5% of 410,000 active | AID 1259415, 2018; in the data active means activity change below about -60%; inconclusive means no clear call, values can overlap the other calls; inactive means above about -39%
#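 Luciferase read-out from HCMV-luciferase-infected HFFs (MOI 1 PFU/cell) 72 h post infection at 37C; compounds added after 16 h cell attachment; activity normalized between buffer-only basal and Salinomycin (10uM) inhibitor controls.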
# FMDV inh: High Throughput Screening for Foot and Mouth Disease Virus Antivirals; Potency, µM (highest dose often 57.9 µM), for inactives: at the top dose activity change, negative = inhibition, most hits filed as inhibitors; FMDV antiviral cell-based qHTS; AID 1159524, 2015; 1.2% of 410,000 active; calls by dose curve; tested in HEK293T cells; further: read-out not given here; potency means the concentration at half of the fitted maximal effect; nearly all actives have a fitted effect of over 45% in size
# An asterisk follows results filed as active; ? = inconclusive; . = no result shown; + = active, no number; [ ] = remark or other dose. Hits are enriched below; roughly 6.2% of the tested compounds scored in any of these assays. On the % scale 0 is the no-effect control and ±100 the full control effect.
SMILES,LASV entry inh,Marburg entry inh,HCMV antiviral,FMDV inh
S=C(NCCCc1ccccc1)Nc1ccccc1,-20.3%[46.1 µM],7.1%[46.1 µM],-39.5,0.0%
O=C(c1cccc(Cl)c1)N1CCN(Cc2c[nH]c3ccccc23)CC1,-4.1%,0.1%[46.1 µM],2.3,-16.0%
O=C(Nc1ccc(F)cc1F)NC1CCN(Cc2c(F)cccc2Cl)CC1,?,?,-68.3*,?
COc1cc(CC(NC(C)=O)C(=O)NC2CCN(S(=O)(=O)c3ccc(NC(C)=O)cc3)CC2)cc(OC)c1 (stereo not drawn),.,11.0%[46.1 µM],-71.8*,-0.2%
CCCCn1c(=O)c(C=Nc2cc([N+](=O)[O-])ccc2OC)c(O)n(CCCCl)c1=O,17.9%,-12.7%,-7.7,-20.0%
c1cc(N2CCCC3(CCNCC3)C2)ccn1,.,.,.,-11.8%
COc1ccc(COc2cc(-c3cccc(OC)c3)nc3ccc(NC(C)=O)cc23)cc1,?,-35.6%,-18.9,-9.5%
COc1ccc(-c2cn3cc(Cl)ccc3n2)cc1OC,7.4%,?,123.6,11.0%
CCC(NC(=O)C1CCCO1)c1ccccc1 (stereo not drawn),20.7%,?,5.3,3.1%
Nc1cc(N)nc(SCC(=O)NCc2ccco2)n1,-25.7%[46.1 µM],-9.5%[46.1 µM],?,4.0%
O=C(Nc1nnc(C2=COCCO2)o1)c1cccc([N+](=O)[O-])c1,15.2%,5.8%,13.5,-15.9%
Cc1ccc(NC(=O)Cn2c(=O)n(-c3ccc(C)cc3)c(=O)c3ccc(C(=O)NCc4ccccc4Cl)cc32)cc1,?,2.2%[46.1 µM],-60.2*,0.0%
O=C(CSc1nnnn1C1CC1)N1CCN(c2cccc(Cl)c2)CC1,.,.,-32.8,-59.9%
CCOCCN1CCN(c2c(C)c(C)nc3cc(-c4cc(OC)cc(OC)c4)nn23)CC1,-31.5%,-0.9%,-83.9*,-12.9%
COc1ccc2ccccc2c1/C=N/NC(=O)c1sc(N)c(C#N)c1C,?,-9.0%,-27.5,0.9%
COc1ccccc1N(C)S(=O)(=O)c1ccc(C(=O)N(C)Cc2ccc(Cl)s2)cc1,11.2µM*,?,-22.4,?
O=C(/C=C/Nc1ccc(Br)cc1F)c1ccccc1,1.58µM*,1.26µM*,-4.1,?
O=c1c2ccccc2oc2cc(C#CC3(O)CCCCC3)ccc12,.,.,-80.2*,11.2µM*
O=C(N/N=C/c1cc(Cl)ccc1O)c1cccnc1,?,?,?,8.3%
CCc1ccc(NC(=O)COc2ccc(F)cc2C(=O)c2cnn(-c3ccccc3)c2)cc1,-26.6%,?,-102.0*,10.1%
CCOC(=O)c1cc(/C(C)=N/OC(=O)c2ccc(C(C)(C)C)cc2)on1,.,.,-11.2,-16.0%
CCOc1ccc(C(=O)Nc2nc(C)cc(C)n2)cc1[N+](=O)[O-],11.0%,11.2%,1.9,-9.6%
COc1ccc(C2=NN(C(=O)COC(=O)c3ccc(S(C)(=O)=O)c([N+](=O)[O-])c3)C(c3ccco3)C2)cc1 (stereo not drawn),?,?,42.0,25.1µM*
CCOc1ccc(-c2csc3ncnc(Nc4cccc(O)c4)c23)cc1,-2.8%[46.1 µM],?,-24.9,?
O=C(Nc1ccc(F)c(F)c1)c1ccc(F)c(S(=O)(=O)N2CCOCC2)c1,.,0.0%,.,.
SMILES,LASV entry inh,Marburg entry inh,HCMV antiviral,FMDV inh
N#CC(C#N)c1ccnc2ccccc12,.,.,-78.1*,-28.8%
O=C(O)c1cnn(-c2nc(-c3cccc([N+](=O)[O-])c3)cs2)c1C(F)(F)F,.,.,-93.8*,3.5%
C=C(C)CCC(C)N1CCC(n2nccc2NC(=O)CCOc2ccccc2)CC1 (stereo not drawn),?,-18.8%,-89.2*,-23.4%
CS(=O)(=O)c1ccc(C(=O)OCC(=O)NC(=O)C2CCCCC2)cc1[N+](=O)[O-],?,?,-77.2*,22.4µM*
CCc1ccc(N=c2c([N+](=O)[O-])nn(-c3ccccc3)n2O)cc1,-5.1%,?,.,-28.1%
COc1nnc(-c2ccc(N3CCOCC3)c(NC(=O)C3CCCCC3)c2)c2ccccc12,-7.1%,-13.4%,?,?
CCOC(=O)c1c(NC(=O)C(Sc2ccccc2)c2ccccc2)sc(C(N)=O)c1C (stereo not drawn),?,-29.7%,16.7,?
Cc1cc(C)c(S(=O)(=O)NCc2ccc3c(c2)cc(C)n3C)c(C)c1,.,.,-93.1*,-17.9%
CCOC(=O)N1CCN(C(=O)COc2cccc3c2CCN(Cc2ccc(F)cc2)C3=O)CC1,-12.1%,?,-66.7*,14.1µM*
N#Cc1ccc(Oc2nc(C#N)cc(-c3ccccc3)n2)cc1,-34.9%,-6.2%,?,11.2µM*
CC(C)C(C)NC(=O)CN1C(=O)NC2(CCCCCC2)C1=O (stereo not drawn),13.4%[46.1 µM],0.2%[46.1 µM],-27.6,21.8%
CC12CCC(C)(c3nc4ccccc4nc31)C2(C)C,8.0%,3.2%[46.1 µM],15.1,-22.5%
CCCn1c(C)cc(C(=O)COc2ccc(C)nc2[N+](=O)[O-])c1C,14.8%,?,-89.0*,0.0%
O=C(NCC(c1ccco1)N1CCc2ccccc21)C(=O)Nc1ccccc1 (stereo not drawn),-12.8%,?,-4.1,-7.2%
CCOC(=O)c1c(NC(=O)C(Sc2ccccc2)c2ccccc2)sc(C(=O)N(C)C)c1C (stereo not drawn),15.8µM*,?,-7.8,0.0%
O=C(COC(=O)Cc1ccc(F)cc1)Nc1ccc2[nH]c(=O)[nH]c2c1,-2.9%,11.0%,-20.2,-16.0%
Cc1onc(-c2ccccc2)c1C(=O)NC(=S)NNC(=O)c1ccc(O)cc1O,2.51µM*,?,-95.3*,-14.0%
O=C(Nc1ccc(S(=O)(=O)Nc2ccccc2)cc1)c1ccc(CN2CCOCC2)cc1,.,.,-89.8*,?
O=C(NC(=S)Nc1ccccc1N1CCCC1)c1ccco1,4.7%,-11.4%[14.2 µM],-13.1,-8.9%
O=C(C=Cc1ccccc1)c1c[nH]c2ccccc2c1=O,?,?,-77.2*,-18.4%
COc1ccc(S(=O)(=O)N2CCN(C(=O)c3cc4c(s3)CCC4)CC2)cc1,?,0.0%,-78.0*,?
CCOc1ccc(-c2cc(C(=O)NCc3cc(C(F)(F)F)cc(C(F)(F)F)c3)[nH]n2)c(C)c1,.,.,-21.9,-22.1%
O=C(Cn1cnc2ccccc2c1=O)NCCC(=O)N1CCN(c2ccccc2)CC1,14.3%,-2.9%,-2.9,-0.7%
O=c1c2c(-c3cccs3)csc2ncn1-c1ccccc1,14.9%,-25.7%,-9.5,-20.3%
CCOc1ccc(S(=O)(=O)N(CC(=O)NCCc2ccc(OC)c(OC)c2)c2ccccc2)cc1,-18.3%[46.1 µM],-1.3%[46.1 µM],5.5,?
CCOC(=O)c1sc2nc(SCC(=O)N(CC)CC)n(CCCN3CCCC3=O)c(=O)c2c1C,-19.9%[46.1 µM],-15.2%[46.1 µM],?,-0.3%
NC(=O)N=Nc1c2[nH]c3ccccc3nc-2c2ccccc12,?,?,-98.8*,?
O=C(Nc1ccc(S(=O)(=O)N2CCCCC2)cc1)C1CC(=O)N(Cc2ccccc2)C1 (stereo not drawn),4.6%[46.1 µM],-12.5%,-39.1,12.7%
CCCCOc1ccc(C(=O)NCC(=O)NCC(c2cccs2)N2CCOCC2)cc1 (stereo not drawn),.,.,+,1.4%
